# Measured values as given in PubChem BioAssay AID2685 (National Center for Advancing Translational Sciences (NCATS), 2010).
# Screen size: about 320,000 compounds; about 2,100 (0.66%) were called active. Not shown: some 53% with an inconclusive outcome. The call rests on the fitted dose curve; in most records, active means well fitted inhibition curve with a large enough effect in the signal ratio, with a control signal flat (not every such curve was filed as active); inconclusive means small, poorly fitted or top-dose-only effect, or effect the other way, or a change in a side signal; inactive means flat fitted curve, though single readings scatter; the % refers to the signal ratio. Shown is part of a subset that was picked to be rich in actives.
# Experiment: qHTS Assay for Lipid Storage Modulators in Drosophila S3 Cells;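 on cell number change: cells counted by Cell Tracker Red CMTPX staining in the red channel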; on lipid storage change, negative = inhibition: on the % scale 0 is the no-effect control and ±100 the full control effect
# Conditions: BODIPY lipid droplet fluorescence, 18-24 h, cells fed with added oleic acid; cell number change: measured here: cell count max response; series mostly up to 46.1 µM; lipid storage change, negative = inhibition: at the top concentration
# Method in brief: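 Drosophila S3 cells got compounds at several concentrations plus oleic acid (400 uM solution). Laser-scanning cytometry with 488 nm excitation read lipid droplets at 500-530 nm and cells at 575-640 nm. Percent activity was relative to 20 uM Triacsin C.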
# Potency means the concentration at half of the fitted maximal effect.
Compound,"lipid storage change, negative = inhibition",cell number change [%],Potency,outcome
CC(=O)Nc1ccc(NC(=O)C(C)OC(=O)CCc2nc3ccccc3s2)cc1 (configuration not stated),-3.56% (inactive),4.88,,
Cc1ccc(C(=O)NNC(=O)c2ccncc2)cc1C,,12.2,,inactive
CCCCC/C=C\C/C=C\C/C=C\C/C=C\CCCC(=O)O,-8.8% (inactive),-29.6,,
O=C(Nc1c2c(nn1-c1ccccc1)CS(=O)C2)c1ccc2c(c1)OCO2 (configuration not stated),-19.3% (inactive),12.2,,
COc1ccc(OC)c(CN2CCN(C(=O)CNC(=O)c3ccc(C(C)(C)C)cc3)CC2)c1,,-27.4,1.46 µM (active),
CCOc1cc(/C=C/C(=O)O)ccc1OCc1ccccc1,1.96% (inactive),8.37,,
COCc1c(C(=O)N/N=C/c2c[nH]c3ccccc23)nnn1-c1nonc1N,,-1.35,0.164 µM (active),
O=C(Nc1ncccn1)c1cccc(F)c1,,-18.7,,inactive
Oc1cccc(/C=N/Nc2ccc(Cl)nn2)c1,9.73% (inactive),0.54,,
O=C(/C=C/c1ccc([N+](=O)[O-])cc1)c1cccs1,7.23% (inactive),1.74,,
CCN(CC)c1nc(-c2ccc(Cl)cc2)cc(C(F)(F)F)c1C#N,21% (inactive),-4.2,,
COCC1CCN(Cc2nc(-c3ccc(OC)cc3)no2)CC1,8.81% (inactive),9.88,,
Cc1ccc(C(=O)Nc2cccc(C(=O)O)c2)cc1,-0.691% (inactive),-13.9,,
COc1ccc(S(=O)(=O)N2CCCC(C(=O)N3CCCCCC3)C2)cc1 (configuration not stated),,,,inactive
CCOc1ccccc1NCc1cc(=O)oc2cc(C)c(O)cc12,,-1.8,3.66 µM (active),
CCCN(CC1CC1)C(=O)COC(=O)c1[nH]c(C)c(C(=O)OCC)c1C,-1.78% (inactive),-17.3,,
CCC(C)N1C(=O)S/C(=C/c2ccc(N3CCOCC3)cc2C)C1=O (configuration not stated),11.5% (inactive),12.1,,
N#Cc1nc(-c2cccs2)oc1NCc1ccc(Cl)cc1,,,,inactive
O=C(NCN1CCc2ccccc2C1)c1ccccc1,3.53% (inactive),0.788,,
O=C(Nc1ccccc1NC(=O)c1ccco1)c1ccccc1,,-10,1.46 µM (active),
CC1(C)C2CCC(C2)C1(C)NC(=O)C[N+](C)(C)C (configuration not stated),-8.8% (inactive),7.74,,
Cc1ccc(C(=O)Nc2cccc(C(F)(F)F)c2)cc1NC(=O)c1nccnc1N,-14.7% (inactive),-18.4,,
Cc1nc(C)n(C(C)CC(=O)O)n1 (configuration not stated),-5.06% (inactive),-20,,

Compound,"lipid storage change, negative = inhibition",cell number change [%],Potency,outcome
N#Cc1ccc(-c2ccc(OCC(=O)Nc3cccnc3)cc2)cc1,,-11.3,13 µM (active),
CC1(C)C2CCC1(CS(=O)(=O)Nc1ccccc1)C(=O)C2 (configuration not stated),-21.6% (inactive),-22.6,,
Cc1nc2c(C(=O)NCc3cccs3)cnn2c(C)c1Cc1ccccc1,7.94% (inactive),-10.7,,
Cc1cc(=O)oc2cc(Oc3ncccc3[N+](=O)[O-])ccc12,-0.796% (inactive),13.9,,
CC12CCC(=O)N1C(C(=O)OCC(=O)Nc1cccc(S(=O)(=O)N3CCCCCC3)c1)CS2 (configuration not stated),8.73% (inactive),,,
COc1ccc(NC(=S)NNC(=O)CNc2ccc(Cl)cc2)cc1,18% (inactive),,,
CCOc1ccc(-n2ccnc(SCC(=O)NCCc3ccccc3)c2=O)cc1,22.2% (inactive),-8.43,,
COc1ccc(-c2cc(=O)oc3c(C)c(OCC(=O)N(C)C)ccc23)cc1,,,,inactive
Cc1c(C(=O)NCCCN2CCOCC2)oc2ccc(S(=O)(=O)N3CCOCC3)cc12,10% (inactive),20.6,,
COCCCn1c(C)nnc1-c1cnn(-c2ccccc2)c1N,10.4% (inactive),22.6,,
CCCSc1nc(C)cc(=O)[nH]1,-10.3% (inactive),7.07,,
CCOCCCNS(=O)(=O)c1cc2[nH]c3c(c2cc1C)C(=O)CC(C)(C)C3,15.5% (inactive),16.9,,
Cc1ccc(S(=O)(=O)N2CCOC2CNC(=O)C(=O)NCCCN2CCOCC2)cc1 (configuration not stated),,-5.14,,inactive [at 0.369 µM]
Cc1cccc(NC(=S)NC2CCCC2)c1,17.3% (inactive),10.6,,
Cc1cccc(NC(=O)CSc2nc3[nH]ncc3c(=O)[nH]2)c1C,18% (inactive),6.95,,
C=CCOc1ccc(-c2nc3c(c(=O)[nH]c(=O)n3CCCC)n2C)cc1Br,-0.288% (inactive),12.1,,
CC(=O)c1cccc(NC(=O)c2ccccc2OCc2ccc(F)cc2)c1,-11.7% (inactive),17.5,,
CCOc1ccccc1C(=O)n1nc2nc(C)cc(C)c2c1N,,6.26,,inactive
O=c1[nH]c2ccc(S(=O)(=O)N3CCCCC3)cc2o1,3.63% (inactive),2.33,,
O=C(NCCCN=C1NS(=O)(=O)c2ccccc21)c1ccc(S(=O)(=O)N2CCCCC2)cc1,,-7.55,8.2 µM (active),
CSc1nnc(-c2ccccc2)c(-c2ccccc2)n1,11.7% (inactive),-3.83,,
Cc1ccccc1NC(=O)/C=C/c1ccc([N+](=O)[O-])s1,,-29.7,9.2 µM (active),
O=C(NCCCn1ccnc1)C(=O)NCC1OCCN1S(=O)(=O)c1ccc(Br)cc1 (configuration not stated),5.76% (inactive),-6.41,,
